Screening data (PubChem BioAssay)
AmpC detergent – inhibitors of E. coli AmpC beta-lactamase with detergent; P00811; AmpC hydrolysis of nitrocefin, absorbance 480 nm, 0.01% Triton; Potency, µM (doses to about 114 µM), usual class: inhibitors; 370,000 compounds, 0.041% hits; AID 485294; also: nearly all actives have a fitted effect of over 25% in size
Target sequence (P00811 whole entry, looked up): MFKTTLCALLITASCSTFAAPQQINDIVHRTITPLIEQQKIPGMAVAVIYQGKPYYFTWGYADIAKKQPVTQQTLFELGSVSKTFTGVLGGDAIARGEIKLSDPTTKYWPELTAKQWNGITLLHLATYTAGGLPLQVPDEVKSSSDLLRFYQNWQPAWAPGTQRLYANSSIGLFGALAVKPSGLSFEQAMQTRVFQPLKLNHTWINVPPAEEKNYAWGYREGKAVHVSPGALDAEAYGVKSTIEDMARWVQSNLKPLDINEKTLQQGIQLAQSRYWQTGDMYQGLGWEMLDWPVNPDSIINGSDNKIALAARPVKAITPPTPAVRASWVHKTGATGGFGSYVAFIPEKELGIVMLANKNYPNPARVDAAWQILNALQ
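20 mM phosphate pH 7.0 + 0.01% (detergent screen) or 0.0001% Triton X-100; 5.3 nM AmpC reagent; cpd preinc 15 min RT; nitrocefin (800 uM stock) to start; A480 q20 s × 4 min; Activity was normalised to no-enzyme and no-compound control wells.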
NS1 function inh – blocks influenza NS1 protein function; Potency, µM (doses to about 46.1 µM); 270,000 compounds, 0.4% hits; AID 2326; calls by dose curve; also: actives are rising curves; nearly all actives have a fitted effect of over 50% in size
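OD600 was taken as the measure of yeast growth restored by compound in an NS1-expressing S. cerevisiae strain. Cells had been washed out of glucose medium and diluted 1:100 into galactose -URA medium, pH 6.0.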
AmpC no deterg – AmpC beta-lactamase inhibition without detergent | 330,000 compounds, 0.52% hits | P00811 | Potency, µM (titrated, usually from 57.1 µM), actives largely listed as inhibitors | AmpC nitrocefin hydrolysis, absorbance 480 nm, 0.0001% Triton; also: nearly all actives have a fitted effect of over 20% in size
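20 mM phosphate pH 7.0 + 0.01% (detergent screen) or 0.0001% Triton X-100; 5.3 nM AmpC reagent; cpd preinc 15 min RT; nitrocefin (800 uM stock) to start; A480 q20 s × 4 min; Activity was normalised to no-enzyme and no-compound control wells.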
AMA1-RON2 inh – inhibitors of Plasmodium falciparum AMA1-RON2 interaction; Potency, µM (titrated, usually from 58.2 µM), most hits filed as inhibitors; AlphaScreen AMA1-biotinylated RON2 peptide binding; 360,000 compounds, 0.2% hits; also: nearly all actives have a fitted effect of over 45% in size
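AMA1 (3D7) with his tag at 25 nM final met compounds first, then biotinylated RON2 peptide at 25 nM; detection used donor plus acceptor beads, 10 µg/mL apiece, read by AlphaScreen after 30 min at room temperature.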
Numbers stand for hits; i = inactive; ? = inconclusive; nt = no result shown; [ ] = another dose, or the depositor's remark. Most compounds without a hit are left out; they make up all but 0.86% or so of the library. Unless noted, calls follow the shape of the dose curve; as a rule, active = well fitted curve in the direction sought with a large enough effect; inconclusive = small, poorly fitted or top-dose-only effect, or another doubt; inactive = no such curve, though single readings can be large; an effect the other way counts as inactive or inconclusive.

SMILES | AmpC detergent | NS1 function inh | AmpC no deterg | AMA1-RON2 inh
CCOC(=O)[C@@H]1[C@H]2COc3ccc(Br)cc3[C@@H]2N2C(=O)N(c3cccc(F)c3)C(=O)[C@]12C | nt | nt | nt | i
CCOCCCNC(=O)c1cc(C)nn1-c1ccccc1 | ? | i | 3.16µM | i
Oc1ccc2c(c1)OCC1(O)Cc3cc(O)c(O)cc3C21 (stereo not given) | nt | nt | nt | 12.6µM
CN1CCN(c2ncc3c(n2)CCN(Cc2cc(Br)cs2)C3)CC1 | i | nt | nt | nt
O=C(NCC1CCCO1)c1cn(Cc2ccccc2Cl)nc1-c1ccccc1 (stereo not given) | i | nt | i | i
CCOC(=O)/C=C1\Nc2ccccc2SC1=O | i | i | 20µM | i
O=C(/C=C/c1ccco1)c1ccc(NC(=O)C23CC4CC(CC(C4)C2)C3)cc1 | i | ? | 17.8µM | i[2.32 µM]
COCCn1nnnc1C(c1ccc(C)cc1)N1CCN(Cc2ccc3c(c2)OCO3)CC1 (stereo not given) | ? | i | i | i
O=C(O)c1c2c(nc3ccc(S(=O)(=O)N4CCC(C(=O)NC5CCCC5)CC4)cc13)CCCCC2 | i | i | 25.1µM | i
COc1ccc(S(=O)(=O)NCCSCc2ccco2)cc1OC | i | i | i | i
Cc1cc(C(=O)NCCCN2CCOCC2)n(-c2ccccc2)n1 | ? | i | 39.8µM | i
C[C@]12C(=O)N(c3ccc(Br)cc3)C(=O)N1[C@H]1c3ccccc3OC[C@@H]1[C@H]2c1ccccc1 | nt | nt | i | i
CCN(Cc1ccccc1)c1ccc(N=Nc2nn(C)c(C)c2[N+](=O)[O-])cc1 | ? | ? | i | 10µM
CC(C)NC(=O)C1(C)CN(S(C)(=O)=O)CC(=O)N1Cc1ccco1 (stereo not given) | nt | nt | nt | i
Oc1cc2c(cc1O)[C@H]1c3ccc(O)c(O)c3OC[C@@]1(O)C2 | i | nt | i | 31.6µM
O=C(CSCc1ccc(Cl)cc1)Nc1ccc2c(c1)OCCO2 | i | i | 11.2µM | i
Cc1[nH]n(-c2ccc(F)cc2)c(=O)c1/C=N/c1sc2c(c1C#N)CCCC2 | i | i | i | i
COc1ccc(Nc2c(-c3cc(Br)ccc3O)nc3ncccn23)cc1OC | i | nt | nt | nt
CCn1c2ccccc2c2cc(NC(=O)CSc3nnc(-c4ccc(OC)c(OC)c4)n3N)ccc21 | i | i | i | i
FC(F)(F)c1ccc(Cl)c(-n2c(-c3cc(-c4ccco4)[nH]n3)n[nH]c2=S)c1 | i | i | 3.98µM | i
COc1ccccc1N1CCN(C(=O)CCNC(=O)Cn2ccc3ccccc3c2=O)CC1 | i | i | i | i
O=c1[nH]nc(SCc2nnc(-c3ccc([N+](=O)[O-])cc3)o2)n1C1CCCCC1 | i | i | i | 3.16µM
CSc1nc2ccccc2cc1/C=C(\C#N)c1cccc(C)c1 | i | i | i | i
Cc1cc(C)c(C(=O)COC(=O)c2ccc(NC(=O)CC#N)cc2)cc1C | i | i | 6.31µM | i
Cc1cccc(C)c1NC(=O)C1(C)CN(S(C)(=O)=O)CC(=O)N1Cc1ccco1 (stereo not given) | nt | nt | nt | i
SMILES | AmpC detergent | NS1 function inh | AmpC no deterg | AMA1-RON2 inh
Cc1csc(SCC(=O)Nc2cccc3nsnc23)n1 | i | i | 0.224µM | i
O=[N+]([O-])c1ccc(/C=N/NC(=S)Nc2ccc(Cl)cc2Cl)s1 | i | i | 14.1µM | i
Cc1ccc(CNc2nc3ccccc3n2C)cc1 | i | i | i | i
O=C1C2Sc3[nH]c(=O)sc3C(c3ccccc3)C2C(=O)N1c1ccccc1 (stereo not given) | i | ? | 17.8µM | i
Cn1cc(S(=O)(=O)N2CCN(c3ccccc3)CC2)c(=O)n(C)c1=O | i | i | 39.8µM | i
Cc1cc(C)c(C)c(N=Nc2nc3ccccc3n2C)c1C | i | i | i | 11.2µM
Cc1cccc(Cn2c(N(C)CCO)nc3c2c(=O)[nH]c(=O)n3C)c1 | ? | i | 11.2µM | i
Nc1ccn([C@@H]2O[C@H](CNCC3=CCOc4ccc(O)cc43)[C@@H](O)[C@H]2O)c(=O)n1 | nt | nt | nt | i
Cc1cccc(CS(=O)(=O)c2nnc([C@H](Cc3ccccc3)NC(=O)OC(C)(C)C)o2)c1 | 39.8µM | i | i | i
COC(=O)C(Cc1ccccc1)NCC(=O)Nc1cccc(Cl)c1C (stereo not given) | i | i | i | i
O=C(Cn1nc(Cc2cccnc2)c2ccccc2c1=O)Nc1ccc2c(c1)OCO2 | i | i | 10µM | i
COc1cccc(NC(=O)Cn2cc(C(=O)C3CC3)c3ccccc32)c1 | ? | nt | 28.2µM | i
Cc1ccn(CC(=O)N2CCCC(N3CCN(c4cccc(C(F)(F)F)c4)CC3)C2)n1 (stereo not given) | nt | nt | nt | i
CN(C=[N+](C)C)c1cccc2c1C(=O)c1ccccc1C2=O | i | i | i | 31.6µM
CC(C)(C)c1nnc(N/N=C/c2ccccc2O)n(N)c1=O | i | i | i | i
COc1ccc(CCn2c(C)cc(C(=O)COC(=O)c3ccc(NC(=O)CC#N)cc3)c2C)cc1 | i | i | 17.8µM | i
CCCCOc1ccc(-c2nnn(CC(=O)NCCc3c[nH]c4ccccc34)n2)cc1 | i | i | 0.282µM | i
Cc1cccc(C)c1NC(=O)CN(C)S(=O)(=O)c1ccc2c(c1)n(C)c(=O)c(=O)n2C | i | nt | nt | nt
O=C1N[C@H](Cc2ccccc2)CO1 | ? | nt | i | i
CCCCn1c(N)c(N(CCOC)C(=O)CSc2nnc(C)n2-c2ccc(OC)cc2)c(=O)[nH]c1=O | i | nt | i | i
Cc1cc(NC(=O)C(C)SCC(=O)Nc2cc(C(F)(F)F)ccc2N2CCCCC2)no1 (stereo not given) | i | nt | 31.6µM | i
Cc1c(C(=O)NC(=S)N(Cc2ccccc2)c2ccccn2)cccc1[N+](=O)[O-] | i | nt | i | i
Cc1cc(SCC(=O)c2ccc(O)c(O)c2)n2nc(C)c(-c3ccccc3)c2n1 | i | i | 6.31µM | i
Clc1ccc(CN2CCN(c3ncccn3)CC2)c(Cl)c1 | i | i | i | 15.8µM
COc1ccc(NC(=O)CSCC(=O)N2CCN(C(=O)c3ccco3)CC2)cc1 | i | nt | i | i
SMILES | AmpC detergent | NS1 function inh | AmpC no deterg | AMA1-RON2 inh
O=C(CSc1nnnn1-c1ccccc1Cl)Nc1ccc2c(c1)OCCO2 | i | i | 31.6µM | i
CCn1nc(C)c(CCN(C)C(=O)Nc2cc(OC)c(OC)c(OC)c2)c1C | i | nt | nt | nt
CCOC(=O)C1=C(C)N=c2s/c(=C/c3ccccc3)c(=O)n2C1c1ccc(OC)c(OC)c1 (stereo not given) | i | i | i | i
O=C(Cc1ccc(-c2ccccc2)cc1)Nc1ncccc1O | ? | i | i | i
O=[N+]([O-])c1ccc(O)c(/C=N/NC(=S)Nc2ccc(Cl)cc2Cl)c1 | i | i | i | i
C/C(CC(=O)N(C(C)C)C(C)C)=N\NC(=O)COc1ccc(Cl)cc1Cl | i | nt | i | i
CC(=O)N1CCN(c2nc(-c3ccco3)c3c(c2C#N)CC(C)(C)SC3)CC1 | i | i | i | i
CC(=O)N(Cc1ccccc1)C1CC(=O)N(Cc2ccccc2)C1=O (stereo not given) | nt | nt | nt | i
CCOC(=O)N1CCN(C(=O)C[C@@H]2C[C@@]3(C(=O)OCC)CCCC=C3N(Cc3ccccc3)C2=O)CC1 | nt | nt | nt | i
O=C(CSc1nnc2c(n1)[nH]c1ccccc12)Nc1ccc2c(c1)OCO2 | i | i | 8.91µM | i
COC(=O)CS(=O)(=O)c1nnc([C@H](Cc2ccccc2)NC(=O)OC(C)(C)C)o1 | 35.5µM | i | ? | i
Cc1ccc(C)c(N=Nc2nc3ccccc3n2C)c1 | i | i | i | 10.6µM
O=C(c1ccc([N+](=O)[O-])cc1)N1CCN(C2=NS(=O)(=O)c3ccccc32)CC1 | i | i | i | i
